Compounds without any hit were thinned out: in the full panel of roughly 79,000, 15% have a hit. No stated cut-off is given here; in the data, active means growth inhibition above about 70%; inactive means the rest.
Experiments:
[1] = NCI Yeast Anticancer Drug Screen. Data for the rad50 strain (AID 155);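 further: 0% = growth of vehicle-only cultures of the same strain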; conditions: S. cerevisiae rad50 strain growth inhibition; at 50.0 µM; active compounds read high
Method in brief: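 Compounds were tested on a yeast strain with an engineered DNA damage repair alteration; the reported value is growth inhibition normalised to vehicle treatment.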

[2] = NCI Yeast Anticancer Drug Screen. Data for the mec2-1 strain (AID 157); conditions: S. cerevisiae mec2-1 strain, at 50.0 µM, active compounds read high
Method in brief: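 Compounds were applied to mec2-1 yeast cells. Their growth was then compared with that of vehicle-treated cultures to give growth inhibition.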

[3] = NCI Yeast Anticancer Drug Screen. Data for the sgs1 mgt1 strain (AID 161);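 further: 0% = growth of cultures given vehicle only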; conditions: S. cerevisiae sgs1 mgt1 strain, at 50.0 µM, active compounds read high
Method in brief: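 This yeast growth screen uses a strain with defined DNA-repair lesions; compound-treated growth is compared with vehicle-treated growth.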

[4] = NCI Yeast Anticancer Drug Screen. Data for the cln2 rad14 strain (AID 165);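 further: 0% = growth equal to vehicle treated cultures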; conditions: S. cerevisiae cln2 rad14 strain, at 50.0 µM, active compounds read high
Method in brief: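 Strain: cln2 rad14 yeast, altered in cell cycle control and DNA damage repair. Read-out: growth inhibition vs vehicle.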

[5] = NCI Yeast Anticancer Drug Screen. Data for the bub3 strain (AID 167); conditions: S. cerevisiae bub3 mutant strain, at 50.0 µM, active compounds read high
Method in brief: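 Growth of a checkpoint-deficient yeast mutant is measured after compound exposure. Values represent inhibition relative to vehicle.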

[6] = NCI Yeast Anticancer Drug Screen. Data for the mlh1 rad18 strain (AID 175); conditions: S. cerevisiae mlh1 rad18 strain growth inhibition; at 50.0 µM; active compounds read high
Method in brief: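 A repair-deficient yeast strain is exposed to test compound, and growth is scored relative to vehicle-treated controls.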

Measured: growth inhibition

Clc1cc(Br)c2c(Cl)ccnc2c1Br
inactive: [1] 35.6% | [2] -1.3% | [3] 7.5% | [4] -8.65% | [5] 0.85% | [6] 20%

COC(=O)C(N)Cc1ccc(O)c(O)c1 (stereo not drawn)
inactive: [1] 20.1% | [2] 4.7% | [3] 8.1% | [4] 10.8% | [5] 22.9% | [6] 48.5%

O=C(O)Cn1ccc(=O)c2ccc([N+](=O)[O-])cc21
inactive: [1] 35.7% | [2] 15.2% | [3] 13.7% | [4] 26.9% | [5] 23.8% | [6] -47.5%

O=C(Nc1ccccc1Cl)c1ccc(Cl)cc1
inactive: [1] 4.75% | [2] 14.9% | [3] 8.05% | [4] -16.2% | [5] 29.1% | [6] -4.75%

CCOC(=O)C(C(=O)c1cccnc1)C(C(=O)OCC)C(=O)c1cccnc1 (stereo not drawn)
inactive: [1] 5.1% | [2] 20.9% | [3] 6% | [4] 20.4% | [5] 12.1% | [6] 5.55%

CCCCCCC(C#N)(CCN(C)C)c1ccccc1 (stereo not drawn)
inactive: [1] 15.4% | [2] 18.7% | [3] 14.3% | [4] -8% | [5] 50.1% | [6] 22.8%

COC(=O)C1c2ccccc2CC(=O)N1NC(=O)c1ccccc1 (stereo not drawn)
inactive: [1] -7.7% | [2] -2.95% | [3] -17.1% | [4] 4.5% | [5] 3.65% | [6] 16.6%

Cc1cc(C)cc(Sc2c([N+](=O)[O-])ncn2C)c1
inactive: [1] 7.65% | [2] 19.3% | [3] -16.7% | [4] 21.1% | [5] 29.2% | [6] 39.7%

COc1ccc([N+](=O)[O-])cc1OC
inactive: [1] 29.9% | [2] -0.15% | [3] 33.1% | [4] 1.65% | [5] 0.45% | [6] 16.1%

OCC1NCC(O)C(O)C1O (stereo not drawn)
inactive: [1] -6.6% | [2] -11.6% | [3] -14.4% | [4] 2.3% | [5] -8.3% | [6] 7.25%

COc1ccc(NC(=S)c2ccoc2C)cc1CC(=O)OC(C)C
inactive: [1] 17.4% | [2] 18.4% | [3] 48.5% | [4] 13.2% | [5] 37.9% | [6] -18.7%

COC(=O)NC(C(F)(F)F)(C(F)(F)F)P1(=O)OCCCO1
inactive: [1] 54.5% | [2] 59.9% | [3] 26.3% | [4] 43% | [5] 54% | [6] 37.6%

N#CCCNCCNCCC#N
inactive: [1] -30.8% | [2] -2.25% | [3] -18.1% | [4] -68.2% | [5] -26.1% | [6] -26.4%

CCCNc1nc(C)nc2[nH]c(Cc3ccccc3)c(C)c12
inactive: [1] 12.4% | [2] 11.9% | [3] 21.9% | [4] 0.8% | [5] 14.8% | [6] 27.1%

CSc1nc(N)c(N)c(N)n1
inactive: [1] 0.1% | [2] 2.9% | [3] -2.75% | [4] -21.8% | [5] 11.8% | [6] 14.4%

c1ccc2c(c1)SCCCSCCCS2
inactive: [1] -4.35% | [2] -4.6% | [3] -5.45% | [4] -9.4% | [5] 9.15% | [6] -11.4%

CC(=O)CC(=O)N1CCC(C)CC1
inactive: [1] 20.4% | [2] -24.9% | [3] -16.4% | [4] 27.6% | [5] -14.1% | [6] -10.2%

O=c1c2[nH]cnc2n(-c2ccccc2)c(=S)n1-c1ccccc1
inactive: [1] 6.5% | [2] 1.8% | [3] -26.1% | [4] -6.55% | [5] -26.9% | [6] 13.8%

CCOC(=O)C1CC(O)c2ccc(Cl)cc2N1 (stereo not drawn)
inactive: [1] 5.45% | [2] 10.2% | [3] 20.6% | [4] 16.1% | [5] 9.6% | [6] 6.15%

OC1COC(O)(CNCCc2c[nH]c3ccc(OCc4ccccc4)cc23)C(O)C1O (stereo not drawn)
inactive: [1] -25.5% | [2] 7.25% | [3] -18.2% | [4] -49.7% | [5] -20.7% | [6] 19.1%

S=c1[nH]nc2nc3c4ccccc4c4ccccc4c3nn12
inactive: [1] 53.7% | [2] 22.8% | [3] 10.3% | [4] 14.2% | [5] 21.2% | [6] 25.7%

CCN(CC)Cc1c(C)cccc1O
inactive: [1] -4.65% | [2] -4.35% | [3] -27.8% | [4] -49.5% | [5] -0.45% | [6] -16.4%

N#C/C(=C/c1cccnc1)C(=O)c1ccccc1
inactive: [1] -6.1% | [2] -18.9% | [3] 1.3% | [4] 12.6% | [5] -22.6% | [6] 7.15%

Cc1ccc(C(=O)NCCN2CCCC2)c([N+](=O)[O-])c1OCc1ccccc1
inactive: [1] 6.15% | [2] -20% | [3] 4.8% | [4] -22.9% | [5] -4.85% | [6] -5.8%

O=C(O)c1c2c(nc3ccccc13)CCC2
inactive: [1] 2.55% | [2] -9.75% | [3] 6.35% | [4] -14.5% | [5] 12.2% | [6] -8.4%

COc1ccccc1/C=N\NC(C)=O
inactive: [1] -9.9% | [2] 6.05% | [3] 5.35% | [4] 2.25% | [5] 6.05% | [6] -14.7%

Cc1ccc(C2C3CCC(=O)C=C3CN2C=O)cc1O (stereo not drawn)
inactive: [1] 10.2% | [2] 8.4% | [3] -3.2% | [4] -44.6% | [5] -2.6% | [6] 12.8%

O=C(CO)c1ccc(-c2ccccc2)cc1
inactive: [1] -8% | [2] -12.4% | [3] -19.1% | [4] -12.7% | [5] 4.95% | [6] 16.2%

COc1ccc(CC2(Cc3ccc(OC)cc3)CCOC2=O)cc1
inactive: [1] -23.1% | [2] -31.9% | [3] -16.1% | [4] 1.2% | [5] 2.25% | [6] -31.4%

O=C1c2ccccc2C(=O)C2C1C1C(=O)c3ccccc3C(=O)C21 (stereo not drawn)
inactive: [1] -14.6% | [2] -1.5% | [3] 2.45% | [4] -20.2% | [5] -8.6% | [6] 24.6%

CCC(=O)Oc1ccc(C(C)(C)C)cc1
inactive: [1] -5.85% | [2] -3.75% | [3] 1.95% | [4] -2.25% | [5] 11.1% | [6] 1.1%

Cc1cc2ncn(CO)c2cc1C
inactive: [1] -4.5% | [2] -0.2% | [3] 18.8% | [4] -7.4% | [5] 20% | [6] 0.75%

O=C(COc1ccccc1Cl)N1N=C(c2ccccc2)CC1(O)c1ccccc1 (stereo not drawn)
inactive: [1] -4.25% | [2] 10.1% | [3] 25% | [4] 8.35% | [5] 19.6% | [6] 15.9%

CCOc1ccc(C(=O)OC(C)C)cc1
inactive: [1] 26.5% | [2] 4.15% | [3] 1.9% | [4] 2.7% | [5] -2.45% | [6] 6.15%

O=C1c2ccccc2C(c2ccccc2)C1c1ccccc1 (stereo not drawn)
inactive: [1] 22.8% | [2] 15.9% | [3] 17.6% | [4] -16.6% | [5] 20.6% | [6] 0.8%

N=C(N)N1CCc2ccccc2C1
inactive: [1] -5.55% | [2] 7.3% | [3] -2% | [4] -3.35% | [5] -28.9% | [6] 2.65%

O=C(c1nc2ccccc2[nH]1)N1CCN(c2ccccc2)CC1
inactive: [1] 2.95% | [2] -1.55% | [3] -9% | [4] 5.55% | [5] 1.35% | [6] 7.3%

CCOC(=O)CN1CCC(C(=O)OCC)CC1
inactive: [1] 7.75% | [2] -27% | [3] 20.6% | [4] 12.9% | [5] -3.05% | [6] 20.8%

CC(=O)c1ccc(N=NN(C)C)cc1
inactive: [1] 0.2% | [2] 1% | [3] -2.65% | [4] -18.4% | [5] -21.9% | [6] -15.6%

Fc1ccccc1CSc1n[nH]c(=S)c2nc[nH]c12
inactive: [1] 4.05% | [2] 8.3% | [3] 17.8% | [4] -12.3% | [5] 0.3% | [6] 12%

c1ccc(N=C(C(=Nc2ccccc2)c2ccccc2)c2ccccc2)cc1
inactive: [1] 4.7% | [2] 13.6% | [3] 3.65% | [4] -67.8% | [5] 4.65% | [6] -9.05%

O=c1c2ccccc2[nH]c2c(O)c3c(=O)c4ccccc4[nH]c3cc12
inactive: [1] -8.6% | [2] -2.05% | [3] 3.9% | [4] -4.4% | [5] 3.15% | [6] 4.05%

COc1cc(Cl)ccc1C
inactive: [1] -1.2% | [2] -1.75% | [3] 5.75% | [4] -14.3% | [5] 18.1% | [6] -16.6%
